According to PubChem BioAssay (Tox21):
“And” between values parts separate entries of the source, which are not always exact repeats. Equal values may be shown once. Results filed as inconclusive are left out. Where a call stands in place of a potency, no number is given. More than one record can exist for a structure, and the calls need not agree. The source made the active and inactive calls. Unless noted, the call rests on the fitted dose curve; in most records, active means well fitted curve in the direction sought with a large enough effect in the repeat runs; inconclusive means weak or mixed curves; inactive means no such curve, though single readings can be large; an effect the other way counts as inactive or inconclusive.

Columns and labels:
[1] = qHTS assay to identify aromatase inhibitors - cell viability counter screen (AID 743084);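 further: cells stimulated with testosterone during compound exposure; nearly all actives have a fitted effect of over 55% in size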; further: potency means the concentration at half of the fitted maximal effect
[2] = target: Aryl hydrocarbon receptor (Homo sapiens) (UniProt P35869); test: qHTS assay to identify small molecule that activate the aryl hydrocarbon receptor (AhR) signaling pathway (AID 743085); further: nearly all actives have a fitted effect of over 15% in size; further: potency means the concentration at half of the fitted maximal effect;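 on activation: HG2L7.5c1 human HepG2 liver cells with stably integrated DRE-driven firefly reporter; series mostly up to about 70 µM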
Sequence of Aryl hydrocarbon receptor (Homo sapiens) (P35869 whole entry, looked up): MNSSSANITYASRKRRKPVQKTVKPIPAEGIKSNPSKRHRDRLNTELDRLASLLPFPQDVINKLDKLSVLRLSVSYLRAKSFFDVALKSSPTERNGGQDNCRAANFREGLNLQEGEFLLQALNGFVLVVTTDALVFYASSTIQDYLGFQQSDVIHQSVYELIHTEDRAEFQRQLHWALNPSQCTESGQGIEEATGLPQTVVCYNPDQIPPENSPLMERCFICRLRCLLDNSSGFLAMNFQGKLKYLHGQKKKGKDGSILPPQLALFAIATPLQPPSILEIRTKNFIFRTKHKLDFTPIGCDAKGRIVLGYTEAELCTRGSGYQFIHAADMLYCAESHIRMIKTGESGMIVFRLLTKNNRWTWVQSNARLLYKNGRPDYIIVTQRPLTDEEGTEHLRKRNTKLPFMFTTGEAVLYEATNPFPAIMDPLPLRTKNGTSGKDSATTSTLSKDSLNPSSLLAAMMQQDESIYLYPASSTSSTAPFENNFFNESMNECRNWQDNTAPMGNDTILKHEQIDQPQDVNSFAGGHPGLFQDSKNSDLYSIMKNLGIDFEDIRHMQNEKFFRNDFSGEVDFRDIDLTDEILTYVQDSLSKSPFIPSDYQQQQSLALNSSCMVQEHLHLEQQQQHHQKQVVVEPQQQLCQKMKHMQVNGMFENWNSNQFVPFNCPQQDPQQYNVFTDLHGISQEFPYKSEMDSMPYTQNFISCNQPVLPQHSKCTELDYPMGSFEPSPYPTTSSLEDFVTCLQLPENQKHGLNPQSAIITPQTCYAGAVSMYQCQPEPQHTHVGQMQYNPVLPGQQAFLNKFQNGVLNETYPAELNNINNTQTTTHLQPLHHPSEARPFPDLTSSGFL
Method in brief: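 HepG2 cells (HG2L7.5c1) stably carrying a firefly luciferase reporter driven by 20 dioxin responsive elements were exposed to compound for 24 h at 37C after a 5 h settling period; luminescence rise (ONE-Glo) indicated activation.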

[3] = qHTS assay to identify small molecule that activate the aryl hydrocarbon receptor (AhR) signaling pathway - cell viability counter screen (AID 743086); further: nearly all actives have a fitted effect of over 45% in size; further: potency means the concentration at half of the fitted maximal effect
Method in brief: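 Cytotoxicity counter screen: CellTiter-Fluor signal (30 min, 37 C) in 4000 HepG2 cells/well carrying the DRE-luciferase reporter, following 24 h compound exposure at 37 C.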

[4] = qHTS assay to identify small molecule antagonists of the peroxisome proliferator-activated receptor gamma (PPARg) signaling pathway - cell viability counter screen (AID 743194); further: nearly all actives have a fitted effect of over 55% in size; further: potency means the concentration at half of the fitted maximal effect
Method in brief: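 Viability was measured as CellTiter-Glo luminescence in GeneBLAzer PPARg UAS-bla HEK293H cells. These cells had been exposed 17 h at 37 C to compounds together with rosiglitazone at 50 nM final, with the beta-lactamase readout taken in the same wells.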

[5] = qHTS assay for small molecule agonists of the antioxidant response element (ARE) signaling pathway - cell viability counter screen (AID 743203; calls by dose curve; further: nearly all actives have a fitted effect of over 55% in size; further: potency means the concentration at half of the fitted maximal effect)
Method in brief: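 CellSensor ARE-bla HepG2 cells, 2,000 per well, rested 5 hrs at 37C/5% CO2, then exposed to compound in DMSO for 16 hrs; viability read as CellTiter-Glo luminescence after 30 min at room temperature, in the reporter wells.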

[6] = qHTS assay for small molecule activators of the heat shock response signaling pathway - cell viability counter screen (AID 743209); further: nearly all actives have a fitted effect of over 50% in size
Method in brief: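 CellSensor HSE-bla HeLa cells, plated overnight at 37 C/5% CO2, were exposed to compounds in DMSO for 5 h at 37 C. Viability was then read in the same wells by CellTiter-Glo luminescence after 30 min at room temperature.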

[7] = qHTS assay to identify small molecule agonists of the peroxisome proliferator-activated receptor delta (PPARd) signaling pathway - cell viability counter screen (AID 743211); further: nearly all actives have a fitted effect of over 55% in size; further: potency means the concentration at half of the fitted maximal effect
Method in brief: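 PPARd-bla HEK293H cells (UAS-beta-lactamase reporter) were treated with compounds for 17 h at 37 C. Viability was then read in the same wells by CellTiter-Glo luminescence after 30 min at room temperature.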

[8] = qHTS assay to identify small molecule antagonists of the peroxisome proliferator-activated receptor delta (PPARd) signaling pathway - cell viability counter screen (AID 743213); further: nearly all actives have a fitted effect of over 50% in size; further: potency means the concentration at half of the fitted maximal effect
Method in brief: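 HEK293H cells with the PPARd UAS-bla reporter, co-treated 17 h at 37 C with compounds and L165041 (300 nM final), were lysed with CellTiter-Glo. Luminescence indicated viable cell content.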

[9] = target: Bile acid receptor (Homo sapiens) (UniProt Q96RI1); test: qHTS assay to identify small molecule antagonists of the farnesoid-X-receptor (FXR) signaling pathway (AID 743217; active means well fitted inhibition curve with a large enough effect in the signal ratio in the repeat runs, not every such curve was filed as active; the % refers to the signal ratio; further: potency means the concentration at half of the fitted maximal effect)
Sequence of Bile acid receptor (Homo sapiens) (Q96RI1 whole entry, looked up): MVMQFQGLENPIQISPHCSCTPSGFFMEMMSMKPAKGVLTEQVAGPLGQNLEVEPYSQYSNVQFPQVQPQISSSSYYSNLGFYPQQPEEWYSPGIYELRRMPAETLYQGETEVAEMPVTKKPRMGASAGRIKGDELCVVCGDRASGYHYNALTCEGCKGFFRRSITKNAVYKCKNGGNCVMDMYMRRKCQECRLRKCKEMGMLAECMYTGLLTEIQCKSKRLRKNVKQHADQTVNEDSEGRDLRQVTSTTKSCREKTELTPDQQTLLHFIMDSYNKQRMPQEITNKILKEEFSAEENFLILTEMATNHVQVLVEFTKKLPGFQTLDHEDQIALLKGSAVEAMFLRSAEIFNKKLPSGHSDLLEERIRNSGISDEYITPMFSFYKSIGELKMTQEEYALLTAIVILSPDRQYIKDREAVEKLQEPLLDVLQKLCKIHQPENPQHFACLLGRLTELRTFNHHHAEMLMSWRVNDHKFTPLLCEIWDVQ
Method in brief: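 FXR-UAS-bla HEK 293T cells pre-incubated 5 h at 37 °C, then exposed to compounds with chenodeoxycholic acid (50 uM final) for 16 h at 37 °C. Beta-lactamase reporter read by LiveBLAzer B/G FRET substrate fluorescence after 2 h at room temperature.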

[10] = target: Bile acid receptor (Homo sapiens) (UniProt Q96RI1); test: qHTS assay to identify small molecule agonists of the farnesoid-X-receptor (FXR) signaling pathway (AID 743220; active means well fitted activation curve with a large enough effect in the signal ratio in the repeat runs, not every such curve was filed as active; the % refers to the signal ratio)
Method in brief: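 Beta-lactamase reporter under UAS control in GeneBLAzer FXR HEK 293T cells (5000/well) measured with LiveBLAzer FRET substrate after 2 h at room temperature. Compound exposure lasted 16 h at 37C.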

[11] = qHTS assay for small molecule agonists of the antioxidant response element (ARE) signaling pathway (AID 743202; active means well fitted activation curve with a large enough effect in the signal ratio in the repeat runs, not every such curve was filed as active; the % refers to the signal ratio; further: potency means the concentration at half of the fitted maximal effect)
Method in brief: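 An ARE-responsive beta-lactamase gene stably integrated in HepG2 cells serves as reporter. After 5 h plating and 16 h compound incubation at 37 C, fluorescence of the B/G FRET substrate was measured.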

[12] = qHTS assay for small molecule activators of the heat shock response signaling pathway (AID 743210; active means well fitted activation curve with a large enough effect in the signal ratio in the repeat runs, with a control signal flat, not every such curve was filed as active; the % refers to the signal ratio;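 further: HeLa cells with beta-lactamase reporter driven by heat shock elements; series mostly up to about 63 µM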)
Method in brief: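 In HSE-bla HeLa cells, 5 h compound incubation (37 C) precedes addition of LiveBLAzer B/G substrate; after 2.5 h at room temperature, fluorescence intensity indicates reporter induction.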

[13] = target: Peroxisome proliferator-activated receptor delta (Homo sapiens) (UniProt Q03181); test: qHTS assay to identify small molecule antagonists of the peroxisome proliferator-activated receptor delta (PPARd) signaling pathway (AID 743215; active means well fitted inhibition curve with a large enough effect in the signal ratio in the repeat runs, not every such curve was filed as active; the % refers to the signal ratio;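 further: cells stimulated with agonist L165041 at 300 nM final during compound exposure; series mostly up to about 62 µM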)
Sequence of Peroxisome proliferator-activated receptor delta (Homo sapiens) (Q03181 whole entry, looked up): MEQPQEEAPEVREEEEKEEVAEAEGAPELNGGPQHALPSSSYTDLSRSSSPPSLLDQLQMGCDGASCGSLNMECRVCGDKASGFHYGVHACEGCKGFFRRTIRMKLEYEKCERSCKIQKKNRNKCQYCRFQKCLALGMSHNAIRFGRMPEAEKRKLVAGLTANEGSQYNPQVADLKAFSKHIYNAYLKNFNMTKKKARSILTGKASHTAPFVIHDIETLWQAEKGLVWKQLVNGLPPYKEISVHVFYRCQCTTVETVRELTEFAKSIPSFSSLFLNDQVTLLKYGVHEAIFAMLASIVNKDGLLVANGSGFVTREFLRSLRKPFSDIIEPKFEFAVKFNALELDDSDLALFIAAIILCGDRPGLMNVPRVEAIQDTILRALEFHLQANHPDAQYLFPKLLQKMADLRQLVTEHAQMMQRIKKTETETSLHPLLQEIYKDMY
Method in brief: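 PPARd UAS-bla HEK293H cells were pre-incubated 5 h at 37 C, then given test compounds in DMSO plus agonist L165041 (300 nM final). After 17 h at 37 C, beta-lactamase FRET substrate was added; fluorescence read after 2 h at room temperature.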

[14] = qHTS assay to identify small molecule agonists of the farnesoid-X-receptor (FXR) signaling pathway - cell viability counter screen (AID 743218); further: nearly all actives have a fitted effect of over 45% in size
Method in brief: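 FXR-UAS-bla HEK 293T cells, plated 5 h at 37 C, were exposed to compounds for 16 h at 37 C. CellTiter-Glo was then added to the same wells as the bla readout; luminescence read after 30 min at room temperature.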

[15] = qHTS assay to identify small molecule antagonists of the farnesoid-X-receptor (FXR) signaling pathway - cell viability counter screen (AID 743221; active means well fitted cell-killing curve with a large enough effect in the repeat runs, not every such curve was filed as active; further: nearly all actives have a fitted effect of over 50% in size)
Method in brief: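 FXR-UAS-bla HEK 293T cells were treated with test compounds plus chenodeoxycholic acid (50 uM final) for 16 h at 37 C. Cell viability in the same wells was then read as CellTiter-Glo luminescence after 30 min at room temperature.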

[16] = target: Vitamin D3 receptor (Homo sapiens) (UniProt P11473); test: qHTS assay to identify small molecule agonists of the vitamin D receptor (VDR) signaling pathway (AID 743222; calls by dose curve)
Sequence of Vitamin D3 receptor (Homo sapiens) (P11473 whole entry, looked up): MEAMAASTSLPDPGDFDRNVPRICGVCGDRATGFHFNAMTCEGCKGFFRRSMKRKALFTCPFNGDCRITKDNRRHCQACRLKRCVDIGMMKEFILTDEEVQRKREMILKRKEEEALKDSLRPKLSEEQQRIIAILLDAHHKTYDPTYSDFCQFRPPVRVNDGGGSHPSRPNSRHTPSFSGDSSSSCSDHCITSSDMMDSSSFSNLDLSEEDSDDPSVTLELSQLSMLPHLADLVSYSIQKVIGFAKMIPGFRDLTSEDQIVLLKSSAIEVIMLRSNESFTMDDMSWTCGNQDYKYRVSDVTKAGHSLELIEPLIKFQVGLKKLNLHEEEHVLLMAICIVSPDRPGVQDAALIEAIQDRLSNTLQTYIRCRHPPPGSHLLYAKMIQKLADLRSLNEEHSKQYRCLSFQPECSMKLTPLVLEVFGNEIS
Method in brief: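 VDR-bla cells were plated 4 h at 37C/5% CO2, then exposed to compounds in DMSO for 16 h. After LiveBLAzer B/G FRET substrate addition and 2 h at room temperature, beta-lactamase reporter fluorescence was read.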

[17] = target: Vitamin D3 receptor (Homo sapiens) (UniProt P11473); test: qHTS assay to identify small molecule antagonists of the vitamin D receptor (VDR) signaling pathway (AID 743223; active means well fitted inhibition curve with a large enough effect in the signal ratio in the repeat runs, not every such curve was filed as active; the % refers to the signal ratio)
Method in brief: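 VDR-bla cells were plated, incubated 4 h at 37C, then given compound and 1alpha,25-dihydroxyvitamin D3 (3 nM final). After 16 h at 37C, LiveBLAzer B/G FRET substrate was added for 2 h at room temperature and fluorescence read.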

[18] = target: Peroxisome proliferator-activated receptor delta (Homo sapiens) (UniProt Q03181); test: qHTS assay to identify small molecule agonists of the peroxisome proliferator-activated receptor delta (PPARd) signaling pathway (AID 743212; calls by dose curve)
Method in brief: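 HEK293H UAS-bla reporter cells, human PPARd system; compounds delivered in DMSO after 5 h plating, then at 37 C. Beta-lactamase FRET read, 2 h RT substrate step.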

[19] = target: Peroxisome proliferator-activated receptor gamma (Homo sapiens) (UniProt P37231); test: qHTS assay to identify small molecule agonists of the peroxisome proliferator-activated receptor gamma (PPARg) signaling pathway (AID 743094; active means well fitted activation curve with a large enough effect in the signal ratio in the repeat runs, not every such curve was filed as active; the % refers to the signal ratio)
Sequence of Peroxisome proliferator-activated receptor gamma (Homo sapiens) (P37231 whole entry, looked up): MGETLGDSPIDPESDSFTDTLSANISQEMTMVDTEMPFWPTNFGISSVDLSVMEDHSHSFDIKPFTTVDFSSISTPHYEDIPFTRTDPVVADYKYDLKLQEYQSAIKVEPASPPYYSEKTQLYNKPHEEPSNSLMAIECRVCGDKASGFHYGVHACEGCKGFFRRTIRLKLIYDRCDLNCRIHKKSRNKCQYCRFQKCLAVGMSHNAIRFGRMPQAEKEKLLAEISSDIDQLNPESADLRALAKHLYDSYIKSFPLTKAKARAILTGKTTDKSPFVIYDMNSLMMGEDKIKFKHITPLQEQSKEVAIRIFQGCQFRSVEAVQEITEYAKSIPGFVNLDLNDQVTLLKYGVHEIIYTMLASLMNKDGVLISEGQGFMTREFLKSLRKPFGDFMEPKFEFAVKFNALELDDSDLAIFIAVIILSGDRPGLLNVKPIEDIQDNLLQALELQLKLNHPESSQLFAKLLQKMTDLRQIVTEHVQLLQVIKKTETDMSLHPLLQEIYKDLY
Method in brief: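 GeneBLAzer PPARg UAS-bla HEK293H cells carrying a stably integrated beta-lactamase reporter were pre-incubated 5 h at 37C, then exposed to compounds in DMSO for 17 h at 37C; LiveBLAzer B/G FRET substrate was added for 1 h at room temperature and fluorescence read.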

[20] = target: Peroxisome proliferator-activated receptor gamma (Homo sapiens) (UniProt P37231); test: qHTS assay to identify small molecule antagonists of the peroxisome proliferator-activated receptor gamma (PPARg) signaling pathway (AID 743191; calls by dose curve; further: nearly all actives have a fitted effect of over 30% in size; further: potency means the concentration at half of the fitted maximal effect)
Method in brief: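 Beta-lactamase reporter under UAS control in HEK293H PPARg-bla cells; compound treatment 17 h at 37C. Read-out: fluorescence intensity after 1 h room-temperature incubation with LiveBLAzer B/G FRET substrate.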

Row | Structure (SMILES) | Potency [1] | Potency [2] | Potency [3] | Potency [4] | Potency [5] | Potency [6] | Potency [7] | Potency [8] | Potency [9] | outcome [10] | Potency [11] | outcome [12] | outcome [13] | Potency [14] | Potency [15] | outcome [16] | outcome [17] | outcome [18] | outcome [19] | Potency [20]
1 | CN(C)CCCN1c2ccccc2Sc2ccc(Cl)cc21 | 68.6 µM (active) | inactive | 30.6 µM (active) | 38.9 µM (active) and 26.6 µM (active) | 24.3 µM (active) and 29.8 µM (active) | inactive | 11 µM (active) and 23.7 µM (active) | 13.8 µM (active) and 18.8 µM (active) | 49 µM (active) and 26.6 µM (active) | inactive |  |  |  |  |  |  |  |  |  | 
2 | CC1(C)C(C=C(Cl)Cl)C1C(=O)OCc1cccc(Oc2ccccc2)c1 (stereo unspecified) | inactive | inactive | inactive | inactive | inactive |  | inactive | inactive |  |  | inactive | inactive | inactive | inactive | inactive | inactive | inactive |  |  | 
3 | C=CC(=O)OCCCC | inactive | inactive | inactive | inactive | inactive | inactive | inactive | inactive | inactive | inactive | inactive |  | inactive | inactive |  | inactive | inactive | inactive |  | 
4 | OC[C@@H](O)[C@@H](O[C@@H]1O[C@H](CO)[C@H](O)[C@H](O)[C@H]1O)[C@H](O)[C@@H](O)CO | inactive |  | inactive | inactive | inactive |  | inactive | inactive |  |  | inactive |  |  |  | inactive | inactive | inactive |  | inactive | inactive
5 | O=C1OC2(c3ccccc31)c1cc(I)c(O)c(I)c1Oc1c2cc(I)c(O)c1I |  | 23.7 µM (active) and inactive |  | inactive | inactive |  | inactive | inactive and 33.4 µM (active) |  |  | inactive | inactive | inactive | inactive |  |  | inactive |  |  | 
6 | Oc1ccc(C(c2ccc(O)cc2)C(Cl)(Cl)Cl)cc1 |  | inactive | inactive | 43.5 µM (active) | 68.6 µM (active) | inactive | 54.9 µM (active) | 38.9 µM (active) |  |  |  |  |  |  |  | inactive |  |  |  | 6.92 µM (active)
7 | Nc1ccc(N)c(Cl)c1 | 61 µM (active) and inactive | 54.4 µM (active) and 15.4 µM (active) | inactive | inactive | 68.5 µM (active) and inactive | inactive | inactive | inactive |  |  | 27.3 µM (active) |  | inactive | inactive | inactive | inactive |  |  |  | 
8 | NCCN | inactive | inactive | inactive | inactive | inactive |  | inactive |  |  |  | inactive |  | inactive |  | inactive |  |  | inactive |  | 
9 | Clc1ccc(Sc2cc(Cl)c(Cl)cc2Cl)cc1 | inactive |  | inactive | inactive | inactive | inactive | inactive | inactive |  |  | inactive |  |  |  |  | inactive | inactive |  | inactive | 
10 | COCCOCCOCCO | inactive | inactive | inactive | inactive | inactive | inactive | inactive | inactive |  |  | inactive |  |  | inactive | inactive | inactive | inactive |  |  | 
11 | CCCCCCOCCOCCO | inactive | inactive | inactive | inactive | inactive | inactive | inactive | inactive | inactive | inactive | inactive | inactive |  | inactive |  |  |  |  |  | 
12 | CCC(=O)O[C@H]1[C@H](O[C@@H]2[C@@H](C)[C@H](O[C@H]3C[C@@](C)(OC)[C@@H](O)[C@H](C)O3)[C@@H](C)C(=O)O[C@H](CC)[C@@](C)(O)[C@H](O)[C@@H](C)C(=O)[C@H](C)C[C@@]2(C)O)O[C@H](C)C[C@@H]1N(C)C | 18.1 µM (active) | inactive |  | inactive | 40.5 µM (active) and inactive | inactive | inactive | 23 µM (active) and inactive |  |  | inactive |  |  |  |  | inactive |  |  | inactive | 
13 | CC/C(=C(/CC)c1ccc(O)cc1)c1ccc(O)cc1 | inactive and 68 µM (active) |  | inactive |  |  | inactive | 61.6 µM (active) | 34.4 µM (active) | 16.8 µM (active) | inactive |  |  |  |  | inactive | inactive | inactive |  |  | 
